# Vaccinia mCherry = vaccinia inhibition (mCherry reporter). Vaccinia virus mCherry reporter infection, fluorescence. Potency, µM (series often up to 36.5 µM), for inactives: at the highest dose activity change, negative = inhibition, hits mostly inhibitors. hit rate 0.63% among 310,000. AID 720579; calls by dose curve; tested in A549 cells; also: potency is read from the fitted curve at half-maximal effect; nearly all actives have a fitted effect of over 35% in size
# HCMV inh = blocks human cytomegalovirus replication. activity change, negative = inhibition, % at 57.5 µM. HFF cells, HCMV-luciferase reporter, 72 h; active compounds read low. hit rate 4.5% among 410,000. AID 1259415; in the data active = activity change below about -60%; inconclusive = no clear call, values can overlap the other calls; inactive = above about -39%
#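 After 16 h attachment at 37C, HFF cells received test compound and HCMV-luciferase (1 PFU/cell); reporter luminescence read 72 h later, data normalized against buffer-only and known inhibitor Salinomycin.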
# FMDV antiviral = foot and mouth disease virus antiviral activity; FMDV antiviral cell-based qHTS; Potency, µM (titrated, usually from 57.9 µM), for inactives: at the highest dose activity change, negative = inhibition, most hits filed as inhibitors; hit rate 1.2% among 410,000; calls by dose curve; tested in HEK293T cells; also: read-out not given here; potency is read from the fitted curve at half-maximal effect; nearly all actives have a fitted effect of over 45% in size
# HCV inhibitor = inhibitors of hepatitis C virus infection; Huh7.5.1 HCVcc-Cre infection, luciferase reporter, 44 h; Potency, µM (titrated, usually from 41.8 µM), for inactives: at the top dose activity change, negative = inhibition, usual class: inhibitors; hit rate 3.4% among 340,000; AID 651820; active = well fitted inhibition curve with a large enough effect; inconclusive = small, poorly fitted or top-dose-only effect, or another doubt; inactive = no such curve, though single readings can be large or run the other way; also: potency is read from the fitted curve at half-maximal effect
#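 Cells (1,000/well) were plated 4 h before compound, then infected with HCVcc-Cre virus (~0.5 moi). After 44 h further culture, infection was read as luciferase luminescence following a 15 min substrate incubation at room temperature.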
# VACV Venus inh = inhibitors of vaccinia virus (Venus reporter). hit rate 0.46% among 330,000. Potency, µM (titrated, usually from 36.5 µM), inactives show top-dose activity change, negative = inhibition, usual class: inhibitors. Vaccinia virus Venus reporter expression, fluorescence. AID 720580; calls by dose curve; tested in A549 cells; also: potency is read from the fitted curve at half-maximal effect; nearly all actives have a fitted effect of over 30% in size
# The depositor's hits bear a star; i = inactive; ? = inconclusive; . = no result given; [ ] = remark or other dose. Shown are actives, neighbours in structure and some others; about 7.3% of the full set was active somewhere. % is scaled to controls: 0 for no effect and ±100 for the full control effect.
SMILES,Vaccinia mCherry,HCMV inh,FMDV antiviral,HCV inhibitor,VACV Venus inh
COc1ccc(C(=O)Oc2cc3c4c(c2)C(C)=CC(C)(C)N4C(=O)C3=O)cc1OC,-12%,-14,?,?,-6%
Cn1c(-c2ccsc2)cc2c(Nc3ccc(Oc4ccccc4)cc3)nccc21,.,-89*,.,.,.
O=C(CSc1nnc(COc2ccccc2Cl)o1)Nc1ccccc1,.,-12,-2%,2%,.
CC(/C=N/NC(=O)c1ccc(Br)cc1)=C\c1ccccc1,-8%,-63*,.,2%,-24%
O=C(CC1C[C@H](C(=O)N2CCOCC2)[C@@]2(CCC3CCCC3)c3[nH]c4ccccc4c3CCN2C1=O)NCc1cccc(C(F)(F)F)c1 (stereo partly specified),10µM*,-17,-34%,-16%[8.37 µM],10µM*
CC(=O)Nc1cccc(-c2cc(-c3c(Cl)cccc3Cl)no2)c1,.,-27,-19%,?,.
CCOC(=O)c1cccc2c1-c1ccccc1/C2=N/O,?,-71*,.,-34%,?
CC1CN(C(=S)Nc2ccc(F)cc2F)CC(C)O1 (stereo unspecified),.,16,-1%,5%,.
N#Cc1cnc(SCCc2ccccc2)nc1N,.,40,3%,2.2µM*,.
CCOC(=O)C(C)Oc1cccc2c(=O)n(CC(=O)NCCc3ccccc3)ccc12 (stereo unspecified),-19%,0,-17%,-17%,-20%
Cc1oc(-c2ccc(C(=O)Nc3cccc(C(F)(F)F)c3)cc2)nc1CSc1ccccc1,?,-98*,?,.,?
Cc1ccc(Nc2ccc(N3CCN(C(=O)c4cccc([N+](=O)[O-])c4)CC3)nn2)cc1,?,-62*,-8%,.,-24%
COc1cccc(CNC(=O)C2CCCN(S(=O)(=O)N(C)c3ccc(F)cc3)C2)c1OC (stereo unspecified),-12%,-71*,22µM*,.,-26%
O=C(Oc1ccnc2cc(Cl)ccc12)N1CCCCCC1,.,-101*,-16%,?,?
Cc1noc(/C=C/c2cccnc2)c1[N+](=O)[O-],.,-98*,14µM*,?,.
O=C(COc1ccccc1)Nc1nc(-c2cccs2)cs1,.,-16,-5%,-14%,-2%
O=C(CNc1cccc2ccccc12)N/N=C/c1ccc([N+](=O)[O-])o1,.,-95*,0%,10µM*,.
Cc1ccc(NC(=O)Cn2ccn(-c3ccc(F)c(F)c3)c(=O)c2=O)cc1C,-13%,26,-5%,.,-12%
O=[N+]([O-])c1ccc(N2CCOCC2)c2ccncc12,-2%,-35,-19%,-27%,4%
CN(C)c1ccc(/C=C/c2ccc3cc(N)ccc3n2)cc1,14%,.,.,.,12%
CC1CN(c2ccc([N+](=O)[O-])c(NCCOc3ccc(Cl)cc3)c2)CC(C)N1 (stereo unspecified),.,-17,-6%,8.9µM*,.
O=C(COC(=O)c1ccccc1OCCOc1ccccc1)Nc1ccc(Br)cc1,-5%,.,.,.,-15%
Oc1ccc(/C=N/Nc2nccnc2Cl)c(O)c1,2.5µM*,-97*,9%,?,?
CCc1ccc(OCCNc2cc(N3CCNC(C)C3)ccc2[N+](=O)[O-])cc1 (stereo unspecified),.,-3,-8%,14µM*,.
CC(/C=N/NC(=O)c1nnn(-c2nonc2N)c1C(C)C)=C\c1ccccc1,.,-32,16%,10µM*,.
SMILES,Vaccinia mCherry,HCMV inh,FMDV antiviral,HCV inhibitor,VACV Venus inh
COc1cccc(CNC(=O)CCc2c(C)c3cc4c(C)coc4c(C)c3oc2=O)c1,?,-30,-6%,.,?
CCn1c(C(=O)NCc2ccc(C)cc2)cc2sc(Cl)cc21,-4%,?,-7%,.,-4%
CCC(C)NC(=O)CCc1nnc2ccc(N3CCC(C)CC3)nn12 (stereo unspecified),-5%,-61*,-32%,-8%,?
Cc1nc2c(sc(=S)n2Cc2ccco2)c(=O)n1CC(=O)Nc1cc(F)ccc1F,.,9,0%,13µM*,.
O=C1NC[C@H](Cc2ccccc2)N(C[C@H]2CCCN2C[C@H](Cc2ccccc2)N2C[C@H](Cc3ccccc3)N(CC3CCCCC3)C(=O)C2=O)C1=O,?,-8,?,8.9µM*,?
NC(=Nc1ccccc1)NN=Cc1c[nH]c2ccccc12,0%,-85*,?,?,?
CCn1c(CCNC(=O)c2ccc(OC)cc2)nnc1SCc1ccc(Cl)c(Cl)c1,?,-60*,?,?,?
COc1ccc(C(=O)N2CCN(c3ccc(C)cc3)CC2)cc1OC,-14%,-12,?,-8%,-12%
CCN1CCN(C(=O)c2cc(NC(=O)COC)cc3nc(-c4ccncc4)n(C)c23)CC1,-10%,.,-9%,.,1%
CCOc1ccc(CCNC(=O)c2nn(C)c3c2CSc2ccccc2-3)cc1,-15%,?,-24%,.,-15%
O=C(NC(c1ccc(-c2ccccc2)cc1)c1cnccn1)C1CCN(Cc2ccc(Cl)c(Cl)c2)CC1 (stereo unspecified),4%,18,-10%,.,-20%
Cc1cnc2ccccc2c1/C=C/c1ccc(N(C)C)cc1,-26%,.,.,.,-19%
COc1ccc(-c2cc3nc(C)n(N)c(=O)c3s2)cc1,.,-38,7.9µM*,8%,.
COc1ccccc1OC(C)C(=O)Nc1nc(-c2ccc(S(=O)(=O)N3CCOCC3)cc2)cs1 (stereo unspecified),-24%,-7,-23%,?,-17%
COc1ccc(CNC(=O)COC(=O)c2n[nH]c3ccccc23)cc1OC,.,35,11µM*,10µM*,.
CCN1CCC(Nc2ccnc3cc(Cl)ccc23)CC1,-5%,-90*,-2%,-2%,-7%
O=C(NC(=S)Nc1ccc(N2CCOCC2)cc1)c1ccccc1,-25%,12,22%,7%,-10%
CCN(CC)C(=O)c1ncn2c1C(=O)NC[C@@H]2C,.,-22,.,.,.
Cc1ccccc1-n1cnc2c(sc3nc(N4CCOCC4)c4c(c32)CCCC4)c1=O,i[7.34 µM],-89*,-18%,18µM*,2%[7.34 µM]
CCC(=O)n1nc(-c2ccc(Cl)cc2)nc1N,.,10,21%,6%,.
CC(=O)OC1CC[C@]2(C)C(CCC3C2CC[C@]2(C)C(C4=CC(=O)OC4)C(OC(C)=O)CC32O)C1 (stereo partly specified),1µM*,.,?,.,1.1µM*
CCc1ccc(CNC(=O)C2CCN(C(=O)c3ccc(-n4ccc5ccccc54)s3)CC2)cc1,-18%,-9,-20%,.,-23%
O=C(/C=C/c1ccccc1O)c1ccco1,?,-17,?,21%,13µM*
COc1ccccc1-c1noc(-c2ccc(N3CCOCC3)c([N+](=O)[O-])c2)n1,-8%,59,28%,.,-12%
O=C(OCc1c(F)cccc1Cl)c1cnc(Cl)c(Cl)c1,3%,-32,-7%,10µM*,0%
CCN1CCOC(=O)C1CC(=O)Nc1cc(Cl)ccc1OC (stereo unspecified),-9%,19,0%,.,-6%

# From PubChem BioAssay
